This is an account of results in PubChem BioAssay (NCATS).

Unmarked numbers belong to inactive results. Inconclusive results are not listed. Activity calls are given as the source filed them. Unless noted, the call rests on the fitted dose curve; in most records, active means well fitted curve in either direction with a large enough effect (not every such curve was filed as active); inconclusive means small, poorly fitted or top-dose-only effect, or another doubt; inactive means flat fitted curve, though single readings scatter.

The nature of experiment [1]: AP1 Signaling Pathway (AID 357).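 Further: ME-180 reporter cells stimulated with EGF at its EC50 level; on the % scale 0 is the no-effect control and ±100 the full control effect.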 The settings on record: ME-180 AP-1-bla reporter, EGF-induced, beta-lactamase ratio, 5 h. Summed up: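 Modulation of EGF-driven AP-1 transcription was assessed with a beta-lactamase reporter in ME-180 cells. Compound and EC50 EGF were co-incubated 5 hours at 37 °C before 2.5-hour CCF4 loading at room temperature and dual-emission reading.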

The nature of experiment [2]: NFAT Signaling Pathway (AID 444).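 Further: carbachol stimulus at about its EC50 of 1 µM final; on the % scale 0 is the no-effect control and ±100 the full control effect.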 Conditions: Jurkat NFAT-bla M1, carbachol, beta-lactamase ratio, 5 h. In a few lines: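 Jurkat cells carrying an NFAT-driven β-lactamase reporter and co-transfected muscarinic M1 receptor were treated with compound plus carbachol (1 uM final, an EC50 level) for 5 h at 37 °C. CCF4 loading followed for 1 h at RT; 460/530 nm ratio gave %activity.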

Experiment [3] can be described thus: Stat Signaling Pathway (AID 446).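 Further: ME-180 cervical cancer cells given 40 pM IL-6 alongside compound; SIE-controlled beta-lactamase reporter measured as 460/530 nm FRET emission ratio; on the % scale 0 is the no-effect control and ±100 the full control effect.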 The settings on record: ME-180 SIE beta-lactamase reporter, IL-6 stimulated, 5 h; series mostly up to 17.2 µM. Summed up: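 Reporter line: ME-180 cervical carcinoma, SIE-beta-lactamase. Treatment: compound with 40 pM IL-6, 5 hrs, 37 C, in low-serum OPTI-MEM with 10 mM HEPES pH 7.3. Detection: 460/530 nm fluorescence.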
Experiment [4] addresses Glucocorticoid receptor (Homo sapiens) (UniProt P04150). The experiment can be described thus: GR-EFC Redistribution (AID 451; calls by dose curve; further: potency means the concentration at half of the fitted maximal effect). Conditions: CHO-K1 GR-EFC translocation, beta-gal luminescence, 2 h. Summed up:
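CHO-K1 cells stably expressing nuclear-localized β-gal enzyme acceptor and GR fused C-terminally to the enzyme donor fragment; ligand-driven nuclear translocation restores β-gal by complementation. Compounds titrated up to 46 uM final, 2 h at 37 °C; luminescence read.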

The target is the same in experiment [5]. The experiment can be described thus: GR-GFP Redistribution (AID 450;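 active means compounds whose dose series gives a full or clear partial fitted curve of increased nuclear translocation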; further: potency means the concentration at half of the fitted maximal effect). The settings on record: U2OS GR-GFP nuclear translocation, laser cytometry, 2 h.
Experiment [6] addresses Mitogen-activated protein kinase 10 (Mus musculus) (UniProt Q61831). The experiment can be described thus: JNK3 AlphaScreen Assay (AID 530).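 Further: kinase came from lysate of stimulated human HepG2 cells; signal reports phosphorylation of biotinylated GST-cJun 1-79 at Ser73 with 10 µM ATP; on the % scale 0 is the no-effect control and ±100 the full control effect.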 The settings on record: JNK3 lysate, c-Jun phosphorylation; series mostly up to 57.1 µM. Summed up: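 Inhibitors reduce antibody binding to phosphorylated biotin-cJun, lowering AlphaScreen luminescence. Lysates from HepG2 cells pre-activated by IL-1beta plus TNF-alpha supplied JNK3; compounds were titrated.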

The target of experiment [7] is Cytochrome P450 1A2 (Homo sapiens) (UniProt P05177). The experiment can be described thus: p450-cyp1a2 (AID 410; calls by dose curve; further: potency means the concentration at half of the fitted maximal effect). The settings on record: recombinant CYP1A2, luciferin-ME demethylation, luminescence; series mostly up to 57 µM. In a few lines: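 20nM CYP1A2 with 100uM Luciferin-ME (at Km) in 100mM KPO4; compound preincubated 10 min, NADPH regeneration added, 60 min at room temperature. Luciferin quantified by luminescence after detection reagent; normalized to 57 uM furafylline.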

A short description of experiment [8]: Cell Viability - Jurkat (AID 426;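 active means dose-dependent loss of cell ATP signal giving a full or clear fitted curve, ranked by lower potency value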; further: potency means the concentration at half of the fitted maximal effect). The settings on record: qHTS. In a few lines:
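Jurkat (Clone E6-1) cells, 5000/well in complete medium, exposed to compounds for 40 hr at 37C; intracellular ATP measured by CellTiter-Glo luminescence after 20 min at room temperature. AC50 from Hill fits.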
(In general: Quantitative high-throughput screening tests each substance at several concentrations.)

A short description of experiment [9]: Cell Viability - SK-N-SH (AID 435; calls by dose curve;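 further: potency means the concentration at half of the fitted maximal effect; compound exposure lasted 40 h at 37 °C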). Conditions: SK-N-SH neuroblastoma cell viability qHTS. Summed up:
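CellTiter-Glo ATP luminescence, 20 min RT read; cells pre-plated 5 hr, compound 40 hr at 37 °C, 1500 cells/well, complete medium. Normalized DMSO = 0, 100 uM tamoxifen = 100% inhibition; Hill-fit AC50.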

Experiment [10] is described as follows: Cell Viability - NIH 3T3 (AID 541; active means well fitted curve in the direction sought with a large enough effect; an effect the other way counts as inactive or inconclusive;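 further: plate controls were DMSO alone for no effect and tamoxifen positive control for full effect; nearly all actives have a fitted effect of over 25% in size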). The settings on record: NIH 3T3 cell viability, qHTS; activity change, negative = cytotoxicity: at 92.2 µM (top of the series). In a few lines:
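Mouse NIH 3T3 fibroblasts, 1000 cells/well, rested 5 hr at 37 °C, then exposed to compound for 40 hr at 37 °C in complete medium. Viability read as intracellular ATP by CellTiter-Glo luminescence; AC50 from Hill-equation fits of concentration-response data.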

The nature of experiment [11]: Cell Viability - HUV-EC-C (AID 542; active means well fitted curve in the direction sought with a large enough effect; an effect the other way counts as inactive or inconclusive; further: potency means the concentration at half of the fitted maximal effect; nearly all actives have a fitted effect of over 35% in size). The settings on record: HUV-EC-C endothelial cell viability, qHTS; series mostly up to 92.2 µM. Summed up:
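HUV-EC-C human vascular endothelial cells, 1000/well, exposed to compound for 40 hr at 37 °C in complete medium. Intracellular ATP was read by CellTiter-Glo luminescence. AC50 came from Hill-equation fits of concentration-response data.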

The nature of experiment [12]: Cell Viability - H-4-II-E (AID 543; active means well fitted curve in the direction sought with a large enough effect; an effect the other way counts as inactive or inconclusive; further: potency means the concentration at half of the fitted maximal effect; nearly all actives have a fitted effect of over 35% in size). Conditions: H-4-II-E rat hepatoma viability; series mostly up to 92.2 µM. In a few lines:
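Rat hepatoma H-4-II-E cells, 1500 per well, treated 40 h at 37 °C in complete medium. Cellular ATP read by CellTiter-Glo luminescence; AC50 from Hill fits of concentration-response.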

A short description of experiment [13]: Cell Viability - SH-SY5Y (AID 544; active means well fitted curve in the direction sought with a large enough effect; an effect the other way counts as inactive or inconclusive; further: potency means the concentration at half of the fitted maximal effect; nearly all actives have a fitted effect of over 55% in size). The settings on record: SH-SY5Y neuroblastoma cell viability; series mostly up to 92.2 µM. In a few lines:
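SH-SY5Y human neuroblastoma cells (1500/well) incubated 5 h, then compound-treated 40 h at 37 °C in complete medium. Viability read as intracellular ATP by CellTiter-Glo luminescence after 20 min; AC50 from Hill-equation fits of qHTS concentration-response.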

Experiment [14] in a line: Cell Viability - Renal Proximal Tubule (AID 545; active means well fitted curve in the direction sought with a large enough effect; an effect the other way counts as inactive or inconclusive;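 further: 0% = DMSO only and -100% = 100 µM tamoxifen; nearly all actives have a fitted effect of over 40% in size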). Conditions: renal proximal tubule cells viability, primary cells of rat origin; activity change, negative = cytotoxicity: at 91.7 µM (top of the series). Summed up:
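Rat kidney proximal tubule cells, freshly isolated; 1000 cells/well, 5 hr settle, compound 40 hr 37 °C. CellTiter-Glo 20 min RT, luminescence read. AC50 by standard Hill fit.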

Sequence of Glucocorticoid receptor (Homo sapiens) (P04150 whole entry, looked up, the tested form may be a part): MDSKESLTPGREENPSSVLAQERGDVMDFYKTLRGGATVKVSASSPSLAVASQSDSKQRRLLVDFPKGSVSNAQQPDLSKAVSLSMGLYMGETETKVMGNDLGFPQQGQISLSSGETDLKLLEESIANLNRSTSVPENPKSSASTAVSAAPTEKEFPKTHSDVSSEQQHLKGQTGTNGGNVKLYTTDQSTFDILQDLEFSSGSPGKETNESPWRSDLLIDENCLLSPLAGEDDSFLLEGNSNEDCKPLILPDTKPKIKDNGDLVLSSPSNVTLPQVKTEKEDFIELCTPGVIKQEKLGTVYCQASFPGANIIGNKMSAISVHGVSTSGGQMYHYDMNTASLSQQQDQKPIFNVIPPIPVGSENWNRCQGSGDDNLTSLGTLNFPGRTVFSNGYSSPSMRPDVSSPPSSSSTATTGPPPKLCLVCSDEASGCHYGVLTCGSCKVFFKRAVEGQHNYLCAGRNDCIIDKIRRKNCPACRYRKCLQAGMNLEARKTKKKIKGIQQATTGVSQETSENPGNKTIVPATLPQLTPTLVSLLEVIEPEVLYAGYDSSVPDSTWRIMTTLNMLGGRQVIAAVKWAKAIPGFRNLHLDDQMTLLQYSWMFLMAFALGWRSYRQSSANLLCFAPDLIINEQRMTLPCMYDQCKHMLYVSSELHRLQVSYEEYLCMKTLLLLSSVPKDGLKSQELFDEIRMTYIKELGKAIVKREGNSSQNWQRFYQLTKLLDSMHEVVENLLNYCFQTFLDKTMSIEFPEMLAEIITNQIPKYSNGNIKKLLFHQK
Sequence of Cytochrome P450 1A2 (Homo sapiens) (P05177 whole entry, looked up): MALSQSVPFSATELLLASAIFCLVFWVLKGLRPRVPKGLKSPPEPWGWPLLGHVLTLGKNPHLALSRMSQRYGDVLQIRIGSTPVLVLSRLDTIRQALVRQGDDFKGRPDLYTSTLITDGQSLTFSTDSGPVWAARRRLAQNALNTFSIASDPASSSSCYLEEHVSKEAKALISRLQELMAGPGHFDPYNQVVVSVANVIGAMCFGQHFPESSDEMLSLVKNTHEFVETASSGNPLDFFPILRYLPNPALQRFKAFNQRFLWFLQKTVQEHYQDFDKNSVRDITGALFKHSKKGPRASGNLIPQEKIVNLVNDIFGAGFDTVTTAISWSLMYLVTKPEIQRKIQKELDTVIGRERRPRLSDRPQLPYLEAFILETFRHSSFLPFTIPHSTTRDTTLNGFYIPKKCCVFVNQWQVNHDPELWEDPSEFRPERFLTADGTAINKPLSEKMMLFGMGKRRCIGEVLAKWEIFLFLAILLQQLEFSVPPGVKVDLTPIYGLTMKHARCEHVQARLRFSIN

In the case of `COc1ccc2c(c1OC)C(=O)O[C@@H]2[C@H]1c2c(cc3c(c2OC)OCO3)CCN1C`, the values for the activity change, negative = inhibition in [1] (at 17.2 µM (top of the series)) and in experiment [2] (at 17.2 µM (top of the series)) were -3.96% and -10.3%, respectively. In addition, the compound was called inactive in [3]. Besides, the Potency in experiment [4] is greater than 46 µM.
With `Cc1nc2c([nH]1)c(=O)n(C)c(=O)n2Cc1ccco1`, the activity change, negative = inhibition in experiment [1] (at 38 µM (top of the series)) was -6.02%; in [2] (at 38 µM (top of the series)), -9.82%. Besides, in experiment [3], the call was inactive. Besides, the Potency in [5] and in [4] was greater than 46 µM throughout. Moreover, in experiment [6], the Potency entry was “inactive”.
Consider `CCOC(=O)C1=C(C)NC(C)=C(C(=O)OC)C1c1cccc(Cl)c1Cl` (stereo unspecified), for which, in experiment [1] (at 17.2 µM (top of the series)), the activity change, negative = inhibition is -7.25%. Moreover, the call in [3] was inactive.
In the case of `CCC(=O)c1ccc2c(c1)N(CCCN(C)C)c1ccccc1S2`, the Potency is 0.631 µM (active) in experiment [7], greater than 46 µM in experiment [5] and greater than 46 µM in experiment [4]. Further, the activity change, negative = inhibition in [2] (at 38 µM (top of the series)) was -89.3% (active). The outcome in experiment [3] was inactive. Besides, in experiment [6], the Potency result is “inactive”.
Turning to `CCCCCCCC/C=C\CCCCCCCC(=O)NCc1ccc(O)c(OC)c1`, the figures for the Potency in [7] and in [4] were 20 µM (active) and greater than 46 µM, respectively.
In the case of `COCC(=O)O[C@]1(CCN(C)CCCc2nc3ccccc3[nH]2)CCc2cc(F)ccc2[C@@H]1C(C)C`, the results for the Potency in experiment [7] and in experiment [4] were 31.6 µM (active) and greater than 46 µM, respectively. In addition, the activity change, negative = inhibition in [2] (at 38 µM (top of the series)) was -15.7%. Also, in experiment [3], the outcome was inactive. The Potency result in [6] was “inactive”.
As to `OC(CCN1CCCCC1)(c1ccccc1)C1CCCCC1` (stereo unspecified), the values for the activity change, negative = inhibition in experiment [1] (at 17.2 µM (top of the series)) and in experiment [2] (at 17.2 µM (top of the series)) were 5.32% and -77.3% (active), respectively. In addition, the compound was called inactive in experiment [3].
Consider `CCN1CCC[C@H]1CNC(=O)c1c(O)c(Cl)cc(Cl)c1OC`, for which the Potency entry in experiment [6] is “inactive”.
Turning to `CCCN(CCC)C(=O)C(CCC(=O)O)NC(=O)c1ccccc1` (stereo unspecified), the results for the activity change, negative = inhibition in experiment [1] (at 17.2 µM (top of the series)) and in experiment [2] (at 17.2 µM (top of the series)) were 1.43% and -1.88%, respectively. Also, the call in [3] was inactive. The Potency in [5] was greater than 20.6 µM.
With `COC(=O)[C@H]1[C@H]2C[C@@H]3c4[nH]c5cc(OC)ccc5c4CCN3C[C@H]2C[C@@H](OC(=O)c2cc(OC)c(OC)c(OC)c2)[C@@H]1OC`, the Potency in [8] was 35.9 µM (active); in [9] it was 46.3 µM (active); in experiment [11] it was 50.1 µM (active); in experiment [12] it was 31.6 µM (active); in experiment [13], 31.6 µM (active). In experiment [6], the Potency entry is “inactive”. Further, the activity change, negative = cytotoxicity in experiment [10] is -19.4%; in experiment [14], -101% (active).
With `CSc1ccc(C(=O)c2[nH]c(=O)[nH]c2C)cc1`, the activity change, negative = inhibition was -4.8% in experiment [1] (at 38 µM (top of the series)) and -2.92% in experiment [2] (at 38 µM (top of the series)). Further, the call in experiment [3] was inactive. Moreover, the Potency result in experiment [6] was “inactive”.
For the compound `COCCCC/C(=N\OCCN)c1ccc(C(F)(F)F)cc1`, the values for the activity change, negative = inhibition in [1] (at 17.2 µM (top of the series)) and in experiment [2] (at 17.2 µM (top of the series)) were 14.9% and 24.5%, respectively. Further, in [3], the outcome was inactive. Also, in [5], the Potency was greater than 20.6 µM.
For the compound `c1ccc2c(c1)CCCC2C1=NCCN1` (stereo unspecified), the activity change, negative = inhibition in [1] (at 17.2 µM (top of the series)) is 6.93%. The compound was called inactive in experiment [3].
